From PubChem BioAssay (Tox21)
Inconclusive results are not listed. Entries that show only a call come without a potency. Active and inactive are the calls of the source. Calls follow the shape of the dose curve; as a rule, active = well fitted curve in the direction sought with a large enough effect in the repeat runs; inconclusive = weak or mixed curves; inactive = no such curve, though single readings can be large; an effect the other way counts as inactive or inconclusive.

System: not listed separately
Test: qHTS assay to identify small molecule antagonists of the estrogen receptor alpha (ER-alpha) signaling pathway using the BG1 cell line - cell viability counter screen (AID 743081);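 also: compound given together with 17beta-estradiol as the ER stimulus; nearly all actives have a fitted effect of over 45% in size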
Settings: BG1Luc4E2 viability, CellTiter-Fluor, 22 h; series mostly up to 70.3 µM
For CNC(=O)O/N=C(\SC)C(=O)N(C)C, the outcome was “inactive”. For CCCCC(CC)C(=O)Cl (centres undefined), the outcome was “inactive”. For O=[N+]([O-])c1ccc(Cl)c(Cl)c1, the outcome was “inactive”. With CNC(=O)O/N=C/C(C)(C)S(C)=O (centres undefined) the outcome was “inactive”. For COP(=S)(OC)SCN1C(=O)c2ccccc2C1=O, the outcome was “inactive”. For CNC(=O)Oc1cccc2ccccc12, the outcome was “inactive”. For CNC(=O)O/N=C/C(C)(C)SC, the outcome was “inactive”. In the case of CC(C)CCCCCCOC(=O)c1ccccc1C(=O)OCCCCCCC(C)C, the outcome is reported as “inactive”. With O=C(O)CCCc1ccc(N(CCCl)CCCl)cc1 the outcome was “inactive”. In the case of O=C(O)Cc1ccccc1, the outcome is reported as “inactive”. In the case of Oc1ccc(Cl)cc1, the outcome is reported as “inactive”. For OCc1ccco1, the outcome was “inactive”. In the case of FC(F)(F)c1ccc(Cl)cc1, the outcome is reported as “inactive”. With Nc1ccc(N)cc1 the outcome was “inactive”. In the case of Cc1cc(Cl)ccc1OC(C)C(=O)O (centres undefined), the outcome is reported as “inactive”. For O=[N+]([O-])c1cc([As](=O)(O)O)ccc1O, the outcome was “inactive”. In the case of COP(=S)(OC)Oc1ccc(SC)c(C)c1, the outcome is reported as “inactive”. In the case of CN(C)CCC#N, the outcome is reported as “inactive”. For COc1nc(NC(C)C)nc(NC(C)C)n1, the outcome was “inactive”. In the case of Cc1cccc(C)c1NC(=O)CN1CCCC1=O, the outcome is reported as “inactive”. For COS(=O)(=O)OC, the outcome was “inactive”. In the case of CNC(=O)O/N=C/C(C)(C)S(C)(=O)=O, the outcome is reported as “inactive”. In the case of Sc1ccccc1, the outcome is reported as “inactive”. For Nc1ccc([As](=O)(O)O)cc1, the outcome was “inactive”. With Cc1ccc(O)c(C)c1 the outcome was “inactive”. In the case of C=CC(=O)OCCCCCC(C)C, the outcome is reported as “inactive”. With CCOc1ccc(N)cc1 the outcome was “inactive”. With CSc1nnc(C(C)(C)C)c(=O)n1N the outcome was “inactive”. For C[C@H]1C(=O)O[C@@H]2CCN3CC=C(COC(=O)[C@](C)(O)[C@]1(C)O)[C@H]23, the outcome was “inactive”. In the case of O=C/C=C/c1ccccc1, the outcome is reported as “inactive”.

Molecular target: Aromatase (Homo sapiens) (UniProt P11511)
Sequence (P11511 whole entry, looked up): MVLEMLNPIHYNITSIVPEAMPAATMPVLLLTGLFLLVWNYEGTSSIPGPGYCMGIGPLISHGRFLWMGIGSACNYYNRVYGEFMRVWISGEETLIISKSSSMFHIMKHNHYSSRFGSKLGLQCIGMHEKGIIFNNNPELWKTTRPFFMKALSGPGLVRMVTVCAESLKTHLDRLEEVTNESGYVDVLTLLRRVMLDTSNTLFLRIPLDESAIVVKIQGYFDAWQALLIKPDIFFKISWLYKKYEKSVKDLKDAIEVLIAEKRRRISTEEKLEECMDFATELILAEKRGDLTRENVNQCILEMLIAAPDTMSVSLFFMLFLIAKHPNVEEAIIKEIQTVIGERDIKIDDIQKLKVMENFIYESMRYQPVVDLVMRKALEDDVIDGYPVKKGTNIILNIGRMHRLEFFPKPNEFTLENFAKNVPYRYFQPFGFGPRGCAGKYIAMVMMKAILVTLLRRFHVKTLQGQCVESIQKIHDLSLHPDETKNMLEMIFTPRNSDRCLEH
Test: qHTS assay to identify aromatase inhibitors (AID 743083); also: nearly all actives have a fitted effect of over 55% in size
Settings: MCF-7 aro ERE, testosterone-driven ERE luciferase, 24 h; series mostly up to 70.3 µM
In the case of CNC(=O)O/N=C(\SC)C(=O)N(C)C, the Potency is reported as “inactive”. With CCCCC(CC)C(=O)Cl (centres undefined) the Potency was “inactive”. In the case of O=[N+]([O-])c1ccc(Cl)c(Cl)c1, the Potency is reported as “inactive”. For CNC(=O)O/N=C/C(C)(C)S(C)=O (centres undefined), the Potency was “inactive”. For COP(=S)(OC)SCN1C(=O)c2ccccc2C1=O, the Potency was “inactive”. For CNC(=O)Oc1cccc2ccccc12, the Potency was “inactive”. For CNC(=O)O/N=C/C(C)(C)SC, the Potency was “inactive”. For CC(C)CCCCCCOC(=O)c1ccccc1C(=O)OCCCCCCC(C)C, the Potency was “inactive”. In the case of O=C(O)CCCc1ccc(N(CCCl)CCCl)cc1, the Potency is reported as “inactive”. For O=C(O)Cc1ccccc1, the Potency was “inactive”. With Oc1ccc(Cl)cc1 the Potency was “inactive”. With OCc1ccco1 the Potency was “inactive”. In the case of FC(F)(F)c1ccc(Cl)cc1, the Potency is reported as “inactive”. In the case of Nc1ccc(N)cc1, the Potency is reported as “inactive”. For Cc1cc(Cl)ccc1OC(C)C(=O)O (centres undefined), the Potency was “inactive”. In the case of O=[N+]([O-])c1cc([As](=O)(O)O)ccc1O, the Potency is reported as “inactive”. For COP(=S)(OC)Oc1ccc(SC)c(C)c1, the Potency was “inactive”. With CN(C)CCC#N the Potency was “inactive”. In the case of COc1nc(NC(C)C)nc(NC(C)C)n1, the Potency is reported as “inactive”. With Cc1cccc(C)c1NC(=O)CN1CCCC1=O the Potency was “inactive”. With COS(=O)(=O)OC the Potency was “inactive”. In the case of CNC(=O)O/N=C/C(C)(C)S(C)(=O)=O, the Potency is reported as “inactive”. In the case of Sc1ccccc1, the Potency is reported as “inactive”. With Nc1ccc([As](=O)(O)O)cc1 the Potency was “inactive”. With Cc1ccc(O)c(C)c1 the Potency was “inactive”. With C=CC(=O)OCCCCCC(C)C the Potency was “inactive”. With CCOc1ccc(N)cc1 the Potency was “inactive”. For C[C@H]1C(=O)O[C@@H]2CCN3CC=C(COC(=O)[C@](C)(O)[C@]1(C)O)[C@H]23, the Potency was “inactive”. With O=C/C=C/c1ccccc1 the Potency was “inactive”.
